The supplement of paper PMC10849652
About 7,900 targets were measured; listed, in parts, are those with a hit and a random draw of the rest. About 0.6% of all pairs of compound and target were hits.

Columns and labels:
Assay in all cases: log2 fold change, soluble protein after heating vs DMSO (PISA); higher = thermal stabilisation; K562 cells, 10 uM, 30 min; active = over 0.2 and 3.5 SD of the protein, either way, in both replicates (recomputed)
[1] = compound: CC[C@@H]1C(=O)N(C)c2cnc(Nc3ccc(C(=O)NC4CCN(C)CC4)cc3OC)nc2N1C1CCCC1
Outline: (§1)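 Aliquots of K562 cells (2×10^6 cells/mL) treated with 10 μM compound for 30 min were heated for 3 min over 48°C-58°C. After pooling and extraction in PBS with 0.5% NP-40 at 4°C, soluble protein from a 21,000xg, 90 min spin was quantified by TMTpro 16plex LC-MS/MS with channel sums equalised. Thermal stability is expressed against control samples, from duplicates, as a log2 fold change.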

volasertib = compound: CC[C@@H]1C(=O)N(C)c2cnc(Nc3ccc(C(=O)N[C@H]4CC[C@H](N5CCN(CC6CC6)CC5)CC4)cc3OC)nc2N1C(C)C [volasertib]
Outline: as §1

[2] = compound: CC[C@H](C)N1C=C(C2=C(C=C(C=C21)C3=CN=C(C=C3)N4CCNCC4)C(=O)NCC5=C(C=C(NC5=O)C)C)C
Outline: as §1

epoxomicin = compound: CC[C@H](C)[C@@H](C(=O)N[C@@H]([C@@H](C)O)C(=O)N[C@@H](CC(C)C)C(=O)[C@]1(CO1)C)NC(=O)[C@H]([C@@H](C)CC)N(C)C(=O)C [epoxomicin]
Outline: as §1

[3] = compound: CCn1c(C(=O)N(C2CC2)C2CC2)cc2c3c(ncn3C)c(Nc3cc(C)n(C)n3)nc21
Outline: as §1

[4] = compound: CN(C)CC(=O)Nc1ccc2[nH]c(=O)c3ccccc3c2c1
Outline: as §1

rosiglitazone = compound: CN(CCOC1=CC=C(C=C1)C[C@H]2C(=O)NC(=O)S2)C3=CC=CC=N3 (racemic) [rosiglitazone]
Outline: as §1

[5] = compound: CN1C2=C(C3=C1C(=O)N(N=C3)CC4=CC(=CC=C4)N)SC(=C2)S(=O)C
Outline: as §1

saracatinib = compound: CN1CCN(CCOc2cc(OC3CCOCC3)c3c(Nc4c(Cl)ccc5c4OCO5)ncnc3c2)CC1 [saracatinib]
Outline: as §1

sotrastaurin = compound: CN1CCN(c2nc(C3=C(c4c[nH]c5ccccc45)C(=O)NC3=O)c3ccccc3n2)CC1 [sotrastaurin]
Outline: as §1

alvocidib = compound: CN1CC[C@H](c2c(O)cc(O)c3c(=O)cc(-c4ccccc4Cl)oc23)[C@H](O)C1 [alvocidib]
Outline: as §1

Tubastatin A = compound: CN1CCc2c(c3ccccc3n2Cc2ccc(C(=O)NO)cc2)C1 [Tubastatin A]
Outline: as §1

[6] = compound: CNC(=O)C1=CC=CC=C1NC2=NC(=NC=C2Cl)NC3=C(C=C(C=C3)N4CCOCC4)OC
Outline: as §1

defactinib = compound: CNC(=O)c1ccc(Nc2ncc(C(F)(F)F)c(NCc3nccnc3N(C)S(C)(=O)=O)n2)cc1 [defactinib]
Outline: as §1

rucaparib = compound: CNCc1ccc(-c2[nH]c3cc(F)cc4c3c2CCNC4=O)cc1 [rucaparib]
Outline: as §1

[7] = compound: CNc1nc(-c2ccc3c(N)n[nH]c3c2)cc(N2C[C@@H](C(=O)NC3CCCCC3)CC[C@H]2C)n1
Outline: as §1

encorafenib = compound: COC(=O)N[C@@H](C)CNc1nccc(-c2cn(C(C)C)nc2-c2cc(Cl)cc(NS(C)(=O)=O)c2F)n1 [encorafenib]
Outline: as §1

[8] = compound: COC(=O)[C@H](CCSC)NC(=O)C1=C(C=C(C=C1)NC[C@H](CS)N)C2=CC=CC=C2
Outline: as §1

[9] = compound: CCn1cc(-c2ccnc3[nH]c(-c4cccc(CN(C)C)c4)cc23)c(-c2ccc(NC(=O)N(C)C)cc2)n1
Outline: as §1

[10] = compound: CN1CCC(CNc2ccc3ncc(-c4cccc(OC(F)(F)F)c4)n3n2)CC1
Outline: as §1

Measured: log2 fold change

NAT14 (UniProt Q8WUY8)
Sequence of UniProt Q8WUY8 (Q8WUY8 whole entry, looked up): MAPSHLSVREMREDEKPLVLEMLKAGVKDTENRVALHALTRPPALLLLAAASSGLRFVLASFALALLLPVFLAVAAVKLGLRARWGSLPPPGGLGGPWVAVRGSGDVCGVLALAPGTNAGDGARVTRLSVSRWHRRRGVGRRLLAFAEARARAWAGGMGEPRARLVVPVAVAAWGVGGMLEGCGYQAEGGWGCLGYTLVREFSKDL
inactive: [1] -0.192 | volasertib -0.261 | [2] 0.063 | epoxomicin -0.024 | [3] 0.064 | [4] 0.077 | rosiglitazone 0.095 | [5] -0.107 | saracatinib -0.054 | sotrastaurin 0.068 | alvocidib -0.134 | Tubastatin A -0.02 | [6] 0 | defactinib -0.235 | rucaparib -0.002 | [7] -0.005 | encorafenib 0.002 | [8] 0.163

MT-ND1 (UniProt P03886)
Sequence of UniProt P03886 (P03886 whole entry, looked up): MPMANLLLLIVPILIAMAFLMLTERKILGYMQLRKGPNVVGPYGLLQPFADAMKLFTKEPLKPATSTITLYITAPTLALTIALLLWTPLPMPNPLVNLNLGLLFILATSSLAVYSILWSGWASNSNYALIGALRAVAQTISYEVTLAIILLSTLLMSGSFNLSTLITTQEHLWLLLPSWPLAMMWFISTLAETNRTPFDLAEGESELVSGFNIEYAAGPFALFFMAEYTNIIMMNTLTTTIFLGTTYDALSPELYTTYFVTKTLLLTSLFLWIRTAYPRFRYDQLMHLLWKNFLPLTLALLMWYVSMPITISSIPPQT
inactive: [1] -0.157 | volasertib 0.147 | [2] 0.035 | epoxomicin 0.063 | [3] 0.094 | [4] 0.253 | rosiglitazone -0.071 | [5] -0.115 | saracatinib 0.1 | sotrastaurin -0.005 | alvocidib -0.071 | Tubastatin A 0.123 | [6] -0.025 | defactinib -0.068 | rucaparib -0.041 | [7] -0.11 | encorafenib 0.017 | [8] -0.058

NFYB (UniProt P25208)
Sequence of UniProt P25208 (P25208 whole entry, looked up): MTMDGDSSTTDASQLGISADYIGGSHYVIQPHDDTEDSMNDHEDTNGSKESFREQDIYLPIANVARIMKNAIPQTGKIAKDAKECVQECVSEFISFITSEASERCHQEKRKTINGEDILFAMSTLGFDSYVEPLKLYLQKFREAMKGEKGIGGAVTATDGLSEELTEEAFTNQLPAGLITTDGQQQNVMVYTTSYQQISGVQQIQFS
inactive: [1] 0.008 | volasertib 0.019 | [2] -0.029 | [3] -0.007 | [9] -0.055 | [4] -0.011 | rosiglitazone -0.054 | [5] 0.031 | [10] 0.085 | saracatinib 0.111 | sotrastaurin -0.084 | alvocidib 0.162 | Tubastatin A -0.143 | [6] 0 | defactinib -0.001 | rucaparib -0.099 | [7] -0.019 | encorafenib -0.051 | [8] 0.03

MMADHC (UniProt Q9H3L0)
Sequence of UniProt Q9H3L0 (Q9H3L0 whole entry, looked up): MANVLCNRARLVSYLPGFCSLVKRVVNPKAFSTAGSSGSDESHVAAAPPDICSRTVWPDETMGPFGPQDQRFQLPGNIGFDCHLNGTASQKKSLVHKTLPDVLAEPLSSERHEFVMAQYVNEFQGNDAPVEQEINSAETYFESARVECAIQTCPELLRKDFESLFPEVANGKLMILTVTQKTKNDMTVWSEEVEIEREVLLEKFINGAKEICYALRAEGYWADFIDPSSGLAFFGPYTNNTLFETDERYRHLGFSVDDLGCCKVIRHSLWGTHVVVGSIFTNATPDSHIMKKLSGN
inactive: [1] -0.024 | [2] 0.087 | [3] -0.013 | [9] 0.03 | [4] 0.006 | rosiglitazone 0.015 | [5] 0.047 | [10] 0.181 | saracatinib -0.044 | alvocidib 0.031 | Tubastatin A 0.07 | [6] -0.011 | defactinib -0.061 | rucaparib 0.139 | [7] 0.062 | encorafenib -0.031 | [8] -0.011
active: volasertib -0.482

NDUFB1 (UniProt O75438)
Sequence of UniProt O75438 (O75438 whole entry, looked up): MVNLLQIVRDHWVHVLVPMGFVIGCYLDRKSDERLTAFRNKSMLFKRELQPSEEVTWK
inactive: [1] -0.004 | volasertib -0.08 | [2] -0.099 | [3] -0.026 | [9] -0.102 | [4] 0.006 | rosiglitazone 0.009 | sotrastaurin 0.015 | alvocidib -0.042 | Tubastatin A -0.09 | [6] -0.01 | defactinib -0.021 | rucaparib -0.035 | encorafenib 0.001 | [8] 0.034
active: epoxomicin 0.396 | [10] 0.282
